In PMC5540273 (PLoS ONE, 2017):
Read-outs that look alike come from different tables or passages of the source.

What was measured:
MAPKAPK5 = conditions: concentration: 1 μM,replicates: in singlicate; n = 1
MARK1 = conditions: concentration: 1 μM,replicates: in singlicate; n = 1
MARK2 = conditions: concentration: 1 μM,replicates: in singlicate; n = 1
MARK3 = conditions: concentration: 1 μM,replicates: in singlicate; n = 1
MARK4 = conditions: concentration: 1 μM,replicates: in singlicate; n = 1
MAST1 = conditions: concentration: 1 μM,replicates: in singlicate; n = 1
MEK1 = tested on: T1, MEK1; conditions: concentration: 1 μM,replicates: in singlicate; n = 1
T1 construct: gene MAP2K1

MEK2 = tested on: T2, MEK2; conditions: concentration: 1 μM,replicates: in singlicate; n = 1
T2 construct: gene MAP2K2

MEK3 = tested on: T3, MEK3; conditions: concentration: 1 μM,replicates: in singlicate; n = 1
T3 construct: gene MAP2K3

MEK4 = tested on: T4, MEK4; conditions: concentration: 1 μM,replicates: in singlicate; n = 1
T4 construct: gene MAP2K4

MEK5 = tested on: T5, MEK5; conditions: concentration: 1 μM,replicates: in singlicate; n = 1
T5 construct: gene MAP2K5

MEK6 = tested on: T6, MEK6; conditions: concentration: 1 μM,replicates: in singlicate; n = 1
T6 construct: gene MAP2K6

MELK = conditions: concentration: 1 μM,replicates: in singlicate; n = 1
MERTK = conditions: concentration: 1 μM,replicates: in singlicate; n = 1
MET = conditions: n = 1
MINK = tested on: T7, MINK; conditions: concentration: 1 μM,replicates: in singlicate; n = 1
T7 construct: gene MINK1

MKK7 = conditions: concentration: 1 μM,replicates: in singlicate; n = 1
MKNK1 = conditions: concentration: 1 μM,replicates: in singlicate; n = 1
MKNK2 = conditions: concentration: 1 μM,replicates: in singlicate; n = 1
MLCK = tested on: T8, MLCK; conditions: concentration: 1 μM,replicates: in singlicate; n = 1
T8 construct: gene MYLK3

[1] = concentration: 1 μM,replicates: in singlicate
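Further: KINOMEscan kinase panel screen.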

## CC(C(=O)NC1CCN(c2ccnc(Nc3ccc(F)cc3)n2)C1)c1ccc(Cl)cc1 (stereo not drawn) [GSK1379713]
MAPKAPK5
  %Inh: 18%
MARK1
  %Inh: 0%
MARK2
  %Inh: 0%
MARK3
  %Inh: 0%
MARK4
  %Inh: 1%
MAST1
  %Inh: 11%
MEK1
  %Inh: 0%
MEK2
  %Inh: 0%
MEK3
  %Inh: 0%
MEK4
  %Inh: 10%
MEK5
  %Inh: 7%
MEK6
  %Inh: 0%
MELK
  %Inh: 0%
MERTK
  %Inh: 0%
MET; [1]
  %Inh: 0%
MINK
  %Inh: 0%
MKK7
  %Inh: 0%
MKNK1
  %Inh: 5%
MKNK2
  %Inh: 0%
MLCK
  %Inh: 0%

## Cl.Cl.NC[C@H](CC1CCCCC1)NC(=O)c1ccc(-c2ccnc3[nH]ccc23)s1 [GSK1581428]
MAPKAPK5
  %Inh: 0%
MARK1
  %Inh: 26%
MARK2
  %Inh: 58%
MARK3
  %Inh: 74%
MARK4
  %Inh: 24%
MAST1
  %Inh: 0%
MEK1
  %Inh: 0%
MEK2
  %Inh: 17%
MEK3
  %Inh: 93.8%
MEK4
  %Inh: 54%
MEK5
  %Inh: 52%
MEK6
  %Inh: 27%
MELK
  %Inh: 96.4%
MERTK
  %Inh: 68%
MET; [1]
  %Inh: 16%
MINK
  %Inh: 67%
MKK7
  %Inh: 0%
MKNK1
  %Inh: 66%
MKNK2
  %Inh: 97.6%
MLCK
  %Inh: 74%

## COC(=O)c1cccc(NC(=O)NC2CCN(c3ccnc(Nc4cc(OC)c(OC)c(OC)c4)n3)C2)c1 (stereo not drawn) [GSK1379767]
MAPKAPK5
  %Inh: 0%
MARK1
  %Inh: 0%
MARK2
  %Inh: 0%
MARK3
  %Inh: 0%
MARK4
  %Inh: 7%
MAST1
  %Inh: 15%
MEK1
  %Inh: 0%
MEK2
  %Inh: 17%
MEK3
  %Inh: 0%
MEK4
  %Inh: 26%
MEK5
  %Inh: 98.8%
MEK6
  %Inh: 4%
MELK
  %Inh: 0%
MERTK
  %Inh: 40%
MET; [1]
  %Inh: 19%
MINK
  %Inh: 3%
MKK7
  %Inh: 21%
MKNK1
  %Inh: 12%
MKNK2
  %Inh: 32%
MLCK
  %Inh: 12%

## O=C(Nc1ccccc1)c1cccc(Oc2ccc3nccn3n2)c1
MAPKAPK5
  %Inh: 4%
MARK1
  %Inh: 0%
MARK2
  %Inh: 6%
MARK3
  %Inh: 0%
MARK4
  %Inh: 10%
MAST1
  %Inh: 0%
MEK1
  %Inh: 0%
MEK2
  %Inh: 6%
MEK3
  %Inh: 13%
MEK4
  %Inh: 0%
MEK5
  %Inh: 9%
MEK6
  %Inh: 0%
MELK
  %Inh: 11%
MERTK
  %Inh: 0%
MET; [1]
  %Inh: 0%
MINK
  %Inh: 6%
MKK7
  %Inh: 0%
MKNK1
  %Inh: 7%
MKNK2
  %Inh: 6%
MLCK
  %Inh: 1%

## Cn1ccc2ncnc(Oc3ccc(NC(=O)Nc4ccnc(C(F)(F)F)c4)c(Cl)c3)c21
MAPKAPK5
  %Inh: 0%
MARK1
  %Inh: 0%
MARK2
  %Inh: 0%
MARK3
  %Inh: 0%
MARK4
  %Inh: 0%
MAST1
  %Inh: 0%
MEK1
  %Inh: 4%
MEK2
  %Inh: 15%
MEK3
  %Inh: 8%
MEK4
  %Inh: 0%
MEK5
  %Inh: 9%
MEK6
  %Inh: 0%
MELK
  %Inh: 0%
MERTK
  %Inh: 23%
MET; [1]
  %Inh: 2%
MINK
  %Inh: 0%
MKK7
  %Inh: 0%
MKNK1
  %Inh: 0%
MKNK2
  %Inh: 0%
MLCK
  %Inh: 0%

## O=C1NCCc2[nH]c(-c3ccncc3)cc21
MAPKAPK5
  %Inh: 46%
MARK1
  %Inh: 22%
MARK2
  %Inh: 12%
MARK3
  %Inh: 25%
MARK4
  %Inh: 11%
MAST1
  %Inh: 59%
MEK1
  %Inh: 8%
MEK2
  %Inh: 26%
MEK4
  %Inh: 0%
MEK5
  %Inh: 35%
MEK6
  %Inh: 25%
MELK
  %Inh: 21%
MERTK
  %Inh: 0%
MET; 1 µM
  %Inh: 33%
MINK
  %Inh: 55%
MKK7
  %Inh: 0%
MKNK1
  %Inh: 13%
MKNK2
  %Inh: 23%
MLCK
  %Inh: 58%

## Cc1ccc2c(-c3ccnc(Nc4ccc(C(F)(F)F)cc4)n3)cnn2n1 [GW819776]
MAPKAPK5
  %Inh: 0%
MARK1
  %Inh: 17%
MARK2
  %Inh: 0%
MARK3
  %Inh: 0%
MARK4
  %Inh: 32%
MAST1
  %Inh: 41%
MEK1
  %Inh: 32%
MEK2
  %Inh: 40%
MEK3
  %Inh: 90.7%
MEK4
  %Inh: 63%
MEK5
  %Inh: 33%
MEK6
  %Inh: 13%
MELK
  %Inh: 0%
MERTK
  %Inh: 26%
MET; [1]
  %Inh: 5%
MINK
  %Inh: 18%
MKK7
  %Inh: 0%
MKNK1
  %Inh: 0%
MKNK2
  %Inh: 0%
MLCK
  %Inh: 0%

## CCn1c(-c2nonc2N)nc2cncc(CNC3CCNCC3)c21.Cl [SB-747651]
MAPKAPK5
  %Inh: 0%
MARK1
  %Inh: 0%
MARK2
  %Inh: 0%
MARK3
  %Inh: 2%
MARK4
  %Inh: 0%
MAST1
  %Inh: 21%
MEK1
  %Inh: 0%
MEK2
  %Inh: 1%
MEK3
  %Inh: 16%
MEK4
  %Inh: 40%
MEK5
  %Inh: 32%
MEK6
  %Inh: 0%
MELK
  %Inh: 37%
MERTK
  %Inh: 0%
MET; [1]
  %Inh: 2%
MINK
  %Inh: 0%
MKK7
  %Inh: 0%
MKNK1
  %Inh: 0%
MKNK2
  %Inh: 17%
MLCK
  %Inh: 0%
